GPR7 antag – GPR7 receptor antagonists, primary screen, cell-based, fluorescence, single concentration | GPR7-expressing cells, fluorescence antagonist assay | AID 1861, 2009 | inhibition, % at 4.4 µM | 290,000 compounds, 1.1% hits; in the data active = inhibition above about 16%, passing the limit was not always enough;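 note: cells stimulated with the agonist NPW; 0% = agonist with vehicle and 100% = vehicle without agonist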
ANO1 block – TMEM16A chloride channel inhibitors, primary screen, cell-based, HTS. 310,000 compounds, 1.2% hits. normalized B-score (activity score, 25-100; higher = stronger inhibition) at 10 µM. Anoctamin-1 (Mus musculus), Q8BHY3. HEK293 TMEM16A/YFP iodide influx fluorescence, ionomycin;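 active = ratio plate-corrected score three or more library SD toward inhibition, starting fluorescence score within five deviations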;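 note: score derived from kinetic fluorescence span divided by baseline fluorescence per well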
CHT inh – inhibitors of human choline transporter CHT; High affinity choline transporter 1 (Homo sapiens), Q9GZV3; CHT-expressing cells, membrane potential dye, choline response; hits give low values; B-score at 10 µM; 310,000 compounds, 0.86% hits;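 active = B-score over 3 SD under the library average, and starting fluorescence ratio not unusually high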;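 note: choline stimulus applied at its EC90 after an EC20 pre-addition; B-score computed on integrated fluorescence ratio after choline addition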
CHT allo act – CHT positive allosteric modulators, primary screen, cell-based, membrane potential dye, choline EC20 | CHT-expressing cells; hits give high values; LV-AA mutant CHT in HEK293 cells | B-score at 10 µM | 310,000 compounds, 0.49% hits;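 active = initial fluorescence not abnormally high and integrated response B-score, plate-corrected, over 3 SD above library mean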
Kir21 block – inhibitors of mouse Kir2.1 inward-rectifier potassium channel | HEK293-Kir2.1, FluxOR thallium flux fluorescence; hits give low values | Inward rectifier potassium channel 2 (Mus musculus), P35561 | 310,000 compounds, 0.85% hits | B-score at 10 µM;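 active = fluorescence ratio B-score at or below minus 3 SD of library scores, with starting-brightness B-score within 2 SD, cut at about -4.2 in these data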;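 note: channel flux triggered by added potassium and thallium sulfate stimulus; B-score of peak minus minimum fluorescence over baseline after thallium stimulus; more negative B-score means stronger Kir2.1 block with less thallium influx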
Target sequence (P35561 whole entry, looked up): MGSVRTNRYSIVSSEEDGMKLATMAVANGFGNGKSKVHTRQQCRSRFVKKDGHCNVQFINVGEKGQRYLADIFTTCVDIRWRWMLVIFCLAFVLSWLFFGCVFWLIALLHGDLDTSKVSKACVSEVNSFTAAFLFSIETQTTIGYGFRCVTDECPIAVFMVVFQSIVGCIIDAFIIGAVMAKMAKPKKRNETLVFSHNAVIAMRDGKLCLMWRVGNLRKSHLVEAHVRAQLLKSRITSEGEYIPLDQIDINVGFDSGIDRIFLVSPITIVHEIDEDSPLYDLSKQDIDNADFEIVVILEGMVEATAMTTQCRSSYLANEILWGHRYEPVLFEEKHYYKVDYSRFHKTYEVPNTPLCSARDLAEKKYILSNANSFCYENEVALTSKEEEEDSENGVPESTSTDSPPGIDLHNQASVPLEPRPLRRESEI
TMEM16A act – TMEM16A chloride channel activators or potentiators, primary screen, cell-based, HTS; Anoctamin-1 (Mus musculus), Q8BHY3; HEK293 TMEM16A/YFP-H148Q/I152L, iodide quench fluorescence; hits give low values; B-score at 10 µM; 340,000 compounds, 0.3% hits; AID 623877, 2012;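 active = fluorescence-ratio B-score plate-corrected deviation score at least 3 library SD below zero, with starting fluorescence score within 5 deviations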;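 note: channel opened by trigger with iodide after compound preincubation; score built on the fluorescence ratio of max minus min over baseline; more negative score means more quench and so TMEM16A activation or potentiation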
An asterisk follows results filed as active. Shown are actives, neighbours in structure and some others; about 3.7% of the full set was active somewhere.

Screening Cc1ccn2c(Nc3ccc4c(c3)OCO4)c(-c3ccc(O)cc3)nc2c1 returned GPR7 antag -12.5, ANO1 block inactive, CHT inh inactive, CHT allo act inactive, Kir21 block 1.91 and TMEM16A act inactive.
CCOc1ccccc1/C=C(\C#N)C(=O)NC1CC1 was read as ANO1 block inactive, CHT inh inactive, CHT allo act inactive, Kir21 block -1.54 and TMEM16A act inactive.
Screening CC12CC3CC(C)(C1)CC(C(=O)Nc1nncs1)(C3)C2 returned GPR7 antag -6.9, ANO1 block inactive, CHT inh inactive, CHT allo act inactive, Kir21 block 0.88 and TMEM16A act inactive.
`O=C1c2nc3cc(-c4ccco4)[nH]n3c(=O)c2CN1C1CCCCC1` gave GPR7 antag -12.0, ANO1 block inactive, CHT inh inactive, CHT allo act inactive, Kir21 block 0.78 and TMEM16A act inactive.
Screening CC(C)CNC(=O)c1cccc(NC(=O)c2ccc3c(c2)C(=O)N(C)C3=O)c1 returned GPR7 antag -15.1, ANO1 block inactive, CHT inh inactive, CHT allo act inactive, Kir21 block -0.13 and TMEM16A act inactive.
For COCCNC(=O)COC(=O)c1[nH]c(C)c(C(C)=O)c1C the results were GPR7 antag -1.4, ANO1 block 100*, CHT inh inactive, CHT allo act inactive, Kir21 block -1.64 and TMEM16A act inactive.
`c1ccc(-c2ccccc2OCCCCn2ccnc2)cc1` gave GPR7 antag -14.4, ANO1 block inactive, CHT inh inactive, CHT allo act inactive, Kir21 block -4.83* and TMEM16A act inactive.
Screening CCOC(=O)C1CCCN(c2c(N3CCc4ccccc4C3)c(=O)c2=O)C1 (stereo not drawn) returned GPR7 antag 21.8*.
For CCOc1ccc(C(C)NC(=S)NCc2ccc(F)cc2)cc1 (stereo not drawn) the results were GPR7 antag 7.8, ANO1 block inactive, CHT inh inactive, CHT allo act inactive, Kir21 block 1.61 and TMEM16A act inactive.
O=C(Cn1ncc(Cl)c(Cl)c1=O)N1CCN(S(=O)(=O)c2ccc3ccccc3c2)CC1 was read as GPR7 antag 39.8*, ANO1 block inactive, CHT inh inactive, CHT allo act inactive, Kir21 block 0.24 and TMEM16A act inactive.
For O=C(Nc1ccc(NC(=O)C2CCCCC2)nc1)c1cccc(F)c1 the results were GPR7 antag 13.9, Kir21 block 0.66 and TMEM16A act inactive.
`CN(Cc1ccccc1)C(=O)COC(=O)c1ccc[nH]c1=O` gave TMEM16A act inactive.
COc1ccccc1-[n+]1c(C)cc(/C=C2\Sc3ccccc3N2C)cc1C was read as GPR7 antag 5.0, ANO1 block inactive, CHT inh inactive, CHT allo act inactive, Kir21 block -23.5 and TMEM16A act inactive.
CCN(CC)c1nc2ccccc2c(N)c1-c1ccccc1 was read as GPR7 antag -0.3, ANO1 block inactive, CHT inh inactive, CHT allo act inactive, Kir21 block -5.14* and TMEM16A act inactive.
O=C(NC1CC1(c1ccccc1)c1ccccc1)c1ccccc1 (stereo not drawn) was read as TMEM16A act -9.29*.
`Cc1ccc(SCc2nc3ncccn3c2Br)cc1` gave GPR7 antag 0.5, ANO1 block inactive, CHT inh inactive, CHT allo act inactive, Kir21 block -0.21 and TMEM16A act inactive.
`CC(C)(C)NCc1cc(Br)ccc1OCc1cccs1` gave GPR7 antag 12.9, ANO1 block inactive, CHT inh inactive, CHT allo act inactive, Kir21 block -4.79* and TMEM16A act inactive.
Screening O=[N+]([O-])c1cc2cccnc2c2ncccc12 returned GPR7 antag -10.4, ANO1 block inactive, CHT inh inactive, CHT allo act 6.98* and Kir21 block -0.82.
For Cc1cccc(N2C(=O)c3cccc(Oc4ccc(Cl)cc4)c3C2=O)c1 the results were GPR7 antag -8.5, ANO1 block inactive, CHT inh inactive, CHT allo act inactive, Kir21 block 0.02 and TMEM16A act -7.26*.
For O=C(CC(Sc1ccc(Br)cc1)C(=O)O)c1ccc(Br)cc1 (stereo not drawn) the results were GPR7 antag -14.9, ANO1 block inactive, CHT inh -6.99*, CHT allo act inactive and Kir21 block -0.84.
O=C(N/N=C/C1C(c2ccccc2)C1(Cl)Cl)c1cccc(Cl)c1 (stereo not drawn) was read as GPR7 antag 7.8, ANO1 block inactive, CHT inh inactive, CHT allo act inactive, Kir21 block -0.84 and TMEM16A act inactive.
Screening Cc1ccc(-c2cnc(SCC(=O)N3CCCc4ccccc43)n2C)cc1 returned GPR7 antag 1.7, ANO1 block inactive, CHT inh inactive, CHT allo act inactive and TMEM16A act inactive.
Screening COc1ccc(CSc2ccc(S(=O)(=O)N3CCCCC3)cn2)cc1F returned TMEM16A act -22.5*.
COc1ccccc1NS(=O)(=O)c1cc(NC(=O)C2CCCO2)ccc1C (stereo not drawn) was read as TMEM16A act inactive.
`COc1ccc(-c2cc(C(=O)OCC(=O)N(C)C)c3ccccc3n2)cc1` gave GPR7 antag 17.8*, ANO1 block inactive, CHT inh inactive, CHT allo act inactive, Kir21 block -1.68 and TMEM16A act inactive.
Screening Cc1ccc([N+](=O)[O-])cc1N=Nc1c(C)[nH]n(C(N)=S)c1=O returned GPR7 antag -1.3, ANO1 block inactive, CHT inh inactive, CHT allo act inactive, Kir21 block -0.31 and TMEM16A act inactive.
C=CCn1c(SCc2ccc(C(=O)O)cc2)nc2sc(C)c(C)c2c1=O was read as GPR7 antag -7.6, ANO1 block inactive, CHT inh inactive, CHT allo act inactive, Kir21 block 3.06 and TMEM16A act inactive.
CN1CCN(CCCNC(=O)c2cn(C3CCCCC3)c(=O)c3c2c2ccccc2n3C)CC1 was read as GPR7 antag -10.7, ANO1 block inactive, CHT inh -5*, CHT allo act inactive, Kir21 block 1.29 and TMEM16A act inactive.

Bioassay records deposited in PubChem by several laboratories.
